# Test results from PubChem BioAssay AID2562 (National Center for Advancing Translational Sciences (NCATS), 2010).
# Records with an inconclusive call do not appear. A call without a number means that no potency is given here. The source made the active and inactive calls. Calls follow the shape of the dose curve; as a rule, active = well fitted curve in the direction sought with a large enough effect; inconclusive = small, poorly fitted or top-dose-only effect, or effect the other way, or another doubt; inactive = no such curve, though single readings can be large or run the other way.
# Target: Pyruvate kinase PKLR (Homo sapiens) (UniProt P30613)
# Test: Secondary LDH Assay for Activators of Human Reticulocyte Pyruvate Kinase: for Probe SAR
# Conditions: purified hPK-R, LDH-coupled NADH fluorescence kinetic; series mostly up to 58.4 µM
# Source text: NIH Chemical Genomics Center [NCGC] Wael M. Rabeh, Lyudmila Nedyalkova and Hee-Wan Park [Structural Genomics Consortium, 100 College St. Toronto, Ontario, Canada] NCGC Assay Overview: Human pyruvate kinase reticulocyte (hPK-R) enzyme was supplied as a highly purified (>95% pure) preparation from Structural Genomics Consortium in Toronto (Ontario, Canada) and a secondary assay was used to evaluate compounds. This assay couples the formation of pyruvate from hPK-R using lactate dehydrogenase (LDH) and NADH. The depletion of NADH is followed in a fluorescent-based kinetic assay that follows the formation of pyruvate to lactate, as catalyzed LDH. Pyruvate kinase substrates, PEP and ADP, were present in the assay at 0.1 mM and 4 mM respectively. In this kinetic assay initial rates were determined by following the fluorescence of NADH depletion.
# NCGC Assay Protocol Summary: Three uL of substrate mix (final concentration, 50 mM Tris-Cl pH 8.0, 200 mM KCl, 15 mM MgCl2, 0.1 mM PEP, 4.0 mM ADP, and 0.2 mM NADH) was dispensed into black-solid 1536 well plates. 23 nL of compounds were delivered by a pin tool and 1 uL of enzyme mix (final concentrations, 10 nM hPK-R and 1 uM of LDH) was added. Plates were immediately placed in ViewLux (Perkin Elmer) and NADH fluorescence was determined at 30 second exposure intervals for between 3 and 6 minutes. Data were normalized to the uninhibited and EC100 activation using known activators such as fructose-bis-phosphate.
# Sequence of Pyruvate kinase PKLR (Homo sapiens) (P30613 whole entry, looked up): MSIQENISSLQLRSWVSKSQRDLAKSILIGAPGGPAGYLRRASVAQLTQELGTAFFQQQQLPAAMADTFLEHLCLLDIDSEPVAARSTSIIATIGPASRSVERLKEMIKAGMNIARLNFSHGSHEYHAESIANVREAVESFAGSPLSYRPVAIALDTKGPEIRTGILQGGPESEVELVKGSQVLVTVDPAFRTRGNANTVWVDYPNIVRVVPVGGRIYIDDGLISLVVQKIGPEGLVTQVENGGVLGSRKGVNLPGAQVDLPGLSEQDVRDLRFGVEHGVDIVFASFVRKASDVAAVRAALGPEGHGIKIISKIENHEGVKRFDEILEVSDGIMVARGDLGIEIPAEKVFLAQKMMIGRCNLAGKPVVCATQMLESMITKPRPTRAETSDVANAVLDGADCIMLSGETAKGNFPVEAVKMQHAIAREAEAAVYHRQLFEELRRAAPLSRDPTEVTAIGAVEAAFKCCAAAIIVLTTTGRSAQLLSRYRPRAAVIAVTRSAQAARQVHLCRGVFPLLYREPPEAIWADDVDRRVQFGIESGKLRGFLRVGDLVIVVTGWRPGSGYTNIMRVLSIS
row,SMILES,Potency
1,O=C1c2ccccc2C(=O)N1c1ccccc1O,inactive
2,Cc1ccc(NS(=O)(=O)c2ccc(F)cc2)cc1C,inactive
3,Cc1ccc(NS(=O)(=O)c2ccc3c(c2)C(Cl)(Cl)C(=O)N3)cc1C,inactive
4,Cc1ccccc1OC1=NS(=O)(=O)c2ccccc21,inactive
5,Cc1ccc(NS(=O)(=O)c2cc3c(cc2Cl)NC(=O)CO3)cc1C,inactive
6,Cc1ccc(NS(=O)(=O)c2cccc(F)c2)cc1C,inactive
7,O=C1CCc2cc(S(=O)(=O)Nc3cccc4ccccc34)ccc2N1,inactive
8,O=C1CCc2cc(S(=O)(=O)Nc3ccccc3-c3ccccc3)ccc2N1,inactive
9,Cc1ccc(NS(=O)(=O)c2ccc3c(ccn3C)c2)cc1C,inactive
10,Cc1ccc(-c2nc3cnccn3c2Nc2ccc(C(C)C)cc2)o1,inactive
11,Cc1ccc(NS(=O)(=O)c2cc3c(cc2C)OCC(=O)N3)cc1C,inactive
12,Cc1ccn2c(NC3CCCCC3)c(-c3ccc(C)o3)nc2c1,inactive
13,Fc1ccccc1-c1ccc(-c2nc3ccc(Cl)cn3c2Nc2ccc(Cl)cc2)o1,inactive
14,CC(=O)N1CCCc2cc(S(=O)(=O)Nc3ccc(C)c(C)c3)ccc21,inactive
15,O=C1c2ccccc2C(=O)N1c1cccc(=O)[nH]1,inactive
16,O=C1c2ccccc2C(=O)N1c1cccc2ncccc12,inactive
17,O=C1CCc2cc(S(=O)(=O)Nc3ccc4ccccc4c3)ccc2N1,inactive
18,Cc1ccc(NS(=O)(=O)c2ccc(Cl)cc2)cc1C,inactive
19,O=C1c2ccccc2C(=O)N1c1cccc2cccnc12,inactive
20,O=S(=O)(c1ccc2c(c1)OCCO2)N1CCN(S(=O)(=O)c2c(F)cccc2F)CC1,inactive

row,SMILES,Potency
1,Cc1ccc(NS(=O)(=O)c2cc3c(cc2N2CCCCC2)NC(=O)CC3)cc1C,inactive
2,Cc1ccc(NS(=O)(=O)c2ccc3c(c2)N(C)C(=O)CO3)cc1C,inactive
3,O=C1c2ccccc2C(=O)N1c1ccc(O)cc1,inactive
4,COc1cc(F)c(S(=O)(=O)N2CCCN(S(=O)(=O)c3cccc(N)c3)CC2)c(F)c1,inactive
5,Cc1ccc(NS(=O)(=O)c2ccc3c(c2)CCN(C(=O)C(F)(F)F)C3)cc1C,inactive
6,CSc1cc2c(s1)c1cnn(Cc3cccc(O)c3)c(=O)c1n2C,259 nM (active)
7,O=C1CCc2cc(S(=O)(=O)Nc3ccccn3)ccc2N1,inactive
8,Nc1cc(S(=O)(=O)N2CCN(S(=O)(=O)c3ccc4c(c3)OCCO4)CC2)ccn1,inactive
9,CC(=O)Nc1ccc(S(=O)(=O)Nc2ccc(C)c(C)c2)cc1,inactive
10,COc1ccccc1N1C(=O)c2ccccc2C1=O,inactive
11,Cc1ccc(NS(=O)(=O)c2ccc3c(c2)CCC(=O)N3)cc1,inactive
12,O=C1c2ccccc2C(=O)N1c1cncc2ccccc12,inactive
13,O=S1(=O)N=C(Oc2cccc(Cl)c2)c2ccccc21,inactive
14,O=C1c2ccccc2C(=O)N1c1cnc2ccccc2c1,inactive
15,Cc1ccc(NS(=O)(=O)c2cc3c(cc2Cl)CCC(=O)N3)cc1C,inactive
16,O=C1CCc2cc(S(=O)(=O)Nc3cccc(-c4ccccc4)c3)ccc2N1,inactive
17,O=C1c2ccccc2C(=O)N1c1cccc2cnccc12,inactive
18,COc1cccc(Cn2ncc3c4sc(S(C)=O)cc4n(C)c3c2=O)c1 (stereo not given),inactive
19,O=C1c2ccccc2C(=O)N1c1noc2ccccc12,inactive
20,O=C1CCc2cc(S(=O)(=O)Nc3cccc(F)c3)ccc2N1,inactive
